This passage reports parasite growth results from the supplement of paper PMC4894684.

The structures appear in SMILES notation. Counter-ions that a name gives are not always drawn. ± gives the standard deviation of the averaged measurements.

The subject of this test is Toxoplasma gondii RH (in HFF). The test is described as follows: parasite growth relative to the screen mean (all compounds = 100%); higher = less inhibition of parasite growth. To be noted: 5 µM; 72 h; oxygen 21 %. Put shortly: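 Each value is parasite growth expressed against the screen mean, averaged over two screens, where the mean of all compounds = 100%. The screen used 5 µM final compound on confluent human foreskin fibroblasts infected with RH β-Gal–GFP Toxoplasma (MOI 1:5) within 2 h and grown 72 h at 21% O2. Parasite number was measured by a CPRG β-Gal assay against in-plate standard curves.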
`COc1cccc(/C=N/N=C/c2cccc(OC)c2)c1`: the parasite growth was determined as 135 ± 4.2%.

The compound `CCOc1cc(C(=O)Nc2ccc(Cl)c(-c3nc4ccccc4[nH]3)c2)cc(OCC)c1OCC` displayed a parasite growth of 23.3 ± 3.9%.

On to `CC(=N)NCCCC[C@H](N)C(=O)O` [L-NIL hydrochloride], for which the parasite growth came to 130 ± 15%.

With `CC(C)C1C2CCC(C2)C1N` (stereo not drawn), the parasite growth turned out to be 118 ± 6.6%.

With `COc1nccc(-c2c(-c3ccc(F)cc3)ncn2C2CCC(O)CC2)n1` (stereo not drawn), the parasite growth was under 0%.

For the compound `Oc1ccc(C2CNCCc3c2cc(O)c(O)c3Cl)cc1` (stereo not drawn) [Fenoldopam hydrochloride], the parasite growth is 105 ± 14%.

For the compound `CN(C(=O)c1c(O)c2ccccc2n(C)c1=O)c1ccccc1` [Linomide], the parasite growth is 135 ± 4.5%.

For `CCOC(=O)[C@@H](C)Oc1cccc2c(=O)n(CC(=O)Nc3ccc4c(c3)OCCO4)ccc12`, the parasite growth worked out at 118 ± 12%.

With `COc1cc(OC)c(NC(=O)Nc2cc(C)on2)cc1Cl`, the parasite growth stood at 135 ± 17%.

In turn, `N=C(N)NC(=N)Nc1ccccc1` [1-Phenylbiguanide hydrochloride] registered a parasite growth of 91.9 ± 21%.

Consider `COc1ccccc1N1CCN(CC(O)COc2cccc3ccccc23)CC1` (stereo not drawn) [Naftopidil hydrochloride], for which the parasite growth was 118.7 ± 0.3%.

For the compound `c1ccc(C(O[C@@H]2CCCN(CCc3ccc4c(c3)OCO4)C2)c2ccccc2)cc1` [Zamifenacin fumarate], the parasite growth was determined as 128 ± 20%.

For the compound `CN(C)[C@@H]1CCc2[nH]c3ccc(NC(=O)c4ccc(F)cc4)cc3c2C1`, the parasite growth turned out to be 124 ± 19%.

In turn, `CC(C1=C(CCN(C)C)Cc2ccccc21)c1ccccn1` (stereo in doubt) [(S)-(+)-Dimethindene maleate] returned a parasite growth of 83.1 ± 56%.

In the case of `Cn1ccc2cc3c(cc21)CCN3C(=O)Nc1cccnc1`, the parasite growth came out at 121 ± 17%.

In turn, `Nc1ncnc2c1ncn2C1CCCO1` (stereo not drawn) returned a parasite growth of 70.4 ± 16%.

Regarding `OC(CNCC(O)C1CCc2cc(F)ccc2O1)C1CCc2cc(F)ccc2O1` (stereo not drawn) [Nebivolol hydrochloride], the parasite growth amounted to 46 ± 23%.

Turning to `Nc1nc2c(nc(Br)n2[C@@H]2O[C@@H]3COP(=O)(O)O[C@H]3[C@H]2O)c(=O)[nH]1` [8-Bromo-cGMP, sodium salt], the parasite growth stood at 133 ± 26%.

As for `CC(=O)N1CCN(C)CC1` [1-Acetyl-4-methylpiperazine hydrochloride], the parasite growth is 109 ± 40%.

Turning to `CC(C)NCC(O)c1ccc(NS(C)(=O)=O)cc1` (stereo not drawn) [Sotalol hydrochloride], the parasite growth amounted to 108 ± 6.9%.

Take `O=c1cc(-c2cccc3c2Sc2ccccc2S3)oc(N2CCOCC2)c1`: the parasite growth turned out to be 112 ± 15%.

On to `COC(=O)C1=C(C)NC(C)=C(C(=O)OCCSc2ccccc2)C1C` (stereo not drawn), for which the parasite growth is 146 ± 12%.

The compound `COc1ccccc1N1CCN(CCCCNC(=O)c2ccc(-c3ccc(C(C)=O)cc3)cc2)CC1` gave a parasite growth of 156 ± 28%.

Turning to `COc1[nH]c2ccc(F)cc2c1C(=O)OCC1CCN(CCNS(C)(=O)=O)CC1.NS(=O)(=O)O`, the parasite growth worked out at 80.2 ± 32%.

Regarding `O=C(O)COc1cccc(-c2ocnc2-c2nc(-c3ccccc3)c(-c3ccccc3)o2)c1`, the parasite growth was determined as 62.8 ± 28%.

For the compound `CN(C)C(=O)C(=O)c1cn(C)c2cc(Cl)c(C(=O)N3CCC(Cc4ccc(F)cc4)CC3)cc12`, the parasite growth was determined as 140 ± 28%.

The compound `Cc1cc(C)c(S(=O)(=O)Nc2ccccc2C(F)(F)F)c(C)c1` yielded a parasite growth of 145 ± 10%.

As to `Cc1ccc(O)c(N=Nc2ccccc2)n1`, the parasite growth came out at 92.5 ± 68%.

Turning to `O=C1c2ccccc2C(Cc2ccnc(F)c2)(Cc2ccnc(F)c2)c2ccccc21`, the parasite growth came out at 102 ± 14%.

For `OCCN(CCO)c1nc(N2CCCCC2)c2nc(N(CCO)CCO)nc(N3CCCCC3)c2n1` [Dipyridamole], the parasite growth came out at 142 ± 1.7%.

With `CCCC1O[C@@H]2C[C@H]3[C@@H]4CCC5=CC(=O)C=C[C@]5(C)[C@H]4[C@@H](O)C[C@]3(C)[C@]2(C(=O)CO)O1` (stereo partly drawn) [Budesonide], the parasite growth came out at 138 ± 12%.

The compound `CS(=O)(=O)Nc1c(O)ccc2c1CCCC2C1=NCCN1` (stereo not drawn) gave a parasite growth of 101 ± 12%.

Compound `COP(=O)(OC)OC(c1ccc(Cl)cc1)P(=O)(OC)OC` (stereo not drawn) showed a parasite growth of 79.4 ± 28%.

In turn, `FC(F)(F)c1cc(COC2CCCNC2c2ccccc2)cc(C(F)(F)F)c1` [L-733,060 hydrochloride] had a parasite growth of 29.6 ± 16%.

`NCCCCCc1c[nH]cn1` [Impentamine dihydrobromide] returned a parasite growth of 132 ± 7.9%.

Consider `CN(C)CCC1(c2ccc(Cl)cc2)Cc2ccccc2C(=O)O1` (racemic) [(±)-AC 7954 hydrochloride], for which the parasite growth is 98.7 ± 67%.

As to `O=Nc1ccc(O)c2ncccc12`, the parasite growth is under 0%.

The compound `CN(Cc1ccccc1)C(=O)[C@H](Cc1ccc2ccccc2c1)NC(=O)[C@@H]1C[C@@H](O)CN1C(=O)c1cn(C)c2ccccc12` displayed a parasite growth of 138 ± 4.8%.
